Test results reported in PubChem BioAssay (NCATS).
Inconclusive results are not listed. Entries that show only a call come without a potency. The source made the active and inactive calls. Calls follow the shape of the dose curve; as a rule, active = well fitted curve in the direction sought with a large enough effect; inconclusive = small, poorly fitted or top-dose-only effect, or another doubt; inactive = no such curve, though single readings can be large; an effect the other way counts as inactive or inconclusive. Numbered stars: 1 amine (or outer) side, 2 acyl side, 3 side chain; on linkers, the order of the positions; unused ones are H or OH. Square brackets hold non-standard residues; d marks the D form. Peptide text beside a SMILES is read from it. X5 = O=C([C@@H](CC(O)CCl)O[*:1])[*:2]; aIle = CC[C@@H](C)[C@H](N)C(=O)O; NMeV = CN[C@H](C(=O)O)C(C)C; NMeA = CN[C@@H](C)C(=O)O; βAla = NCCC(=O)O

Tests used:
[1] = molecular target: Cellular tumor antigen p53 (Homo sapiens) (UniProt P04637); experiment: Primary qHTS for small molecule compounds that upregulate eGFP-tagged delta133p53alpha (in N-terminal) cells. (AID 2060322); details: NCI-H358 eGFP-delta133p53alpha fluorescence, 24 h; activation: hits give high values; also: nearly all actives have a fitted effect of over 75% in size; also: potency is read from the fitted curve at half-maximal effect;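 as to activation: cells pre-induced with doxycycline then dosed without doxycycline; series mostly up to about 56 µM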
In short: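 NCI-H358 cells pre-induced 24 h with 10 ng/ml doxycycline for eGFP-delta133p53alpha, plated dox-free and exposed 24 h at 37C to titrated compounds. Fixed, Hoechst-stained; gated GFP peak intensity by laser scanning cytometry, normalized to DMSO (0%) and 57.5 uM 5-azacytidine (100%).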

[2] = molecular target: Aldehyde dehydrogenase, mitochondrial (Homo sapiens) (UniProt P05091); experiment: qHTS for Inhibitors of the Aldehyde Dehydrogenase Family (ALDH2) Primary screen (AID 2061308); also: nearly all actives have a fitted effect of over 55% in size
[3] = molecular target: Retinaldehyde dehydrogenase 3 (Homo sapiens) (UniProt P47895); experiment: qHTS for Inhibitors of the Aldehyde Dehydrogenase Family (ALDH1A3) Primary screen (AID 2061315)

Cellular tumor antigen p53 (Homo sapiens), sequence (P04637 whole entry, looked up): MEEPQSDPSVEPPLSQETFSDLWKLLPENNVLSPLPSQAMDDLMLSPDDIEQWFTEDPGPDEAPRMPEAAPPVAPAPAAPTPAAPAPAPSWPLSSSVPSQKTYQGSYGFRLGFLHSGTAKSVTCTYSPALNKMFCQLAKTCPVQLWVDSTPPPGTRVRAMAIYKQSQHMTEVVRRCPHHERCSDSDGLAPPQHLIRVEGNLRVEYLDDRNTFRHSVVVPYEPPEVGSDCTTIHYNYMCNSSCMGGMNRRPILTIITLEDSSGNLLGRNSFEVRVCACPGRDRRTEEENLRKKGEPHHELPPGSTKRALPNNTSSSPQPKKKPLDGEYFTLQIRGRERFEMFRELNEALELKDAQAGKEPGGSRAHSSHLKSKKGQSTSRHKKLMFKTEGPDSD

| Compound | activation [1] | Potency [2] | Potency [3] | Potency [1] | activity change, negative = inhibition [2] | activity change, negative = inhibition [3] |
| --- | --- | --- | --- | --- | --- | --- |
| CCC1CN2CCc3cc(OC)c(OC)cc3C2CC1CC1=NCCc2cc(O)c(OC)cc21 (stereo unspecified) | 23.2% (inactive) | inactive | inactive | – | – | – |
| C[C@H](CCC(=O)O)C[C@H](C)C[C@H](C)C(=O)/C=C(\O)[C@H](C)C[C@H](C)C/C=C/[C@@H](C)[C@@H](O)[C@@H](C)[C@@H](O)C[C@@H]1CC[C@@](C)([C@H]2CC[C@@](C)([C@@H](C)O)O2)O1 | -6.33% (inactive) | inactive | inactive | – | – | – |
| CC1=CC(=O)[C@@H](O)[C@@]2(C)C1C[C@H]1OC(=O)[C@H](O)[C@@]3(O)[C@@H](C)[C@@H](O)[C@H](O)C2[C@@]13C (stereo partly specified) | – | inactive | inactive | 14.8 µM (active) | – | – |
| COC1CC(O[C@H]2CC[C@]3(C=O)C4CC[C@]5(C)[C@@H](C6=CC(=O)OC6)CC[C@]5(O)[C@@H]4CC[C@@H]3C2)OC(C)C1O[C@@H]1O[C@H](CO)[C@@H](O[C@@H]2O[C@H](CO)[C@@H](O)[C@H](O)[C@H]2O)[C@H](O)[C@H]1O (stereo partly specified) | – | inactive | inactive | 3.21 µM (active) | – | – |
| Cc1ccccc1C1=CCN(C)CC1 | 1.67% (inactive) | inactive | inactive | – | – | – |
| CC(CCc1ccc(O)cc1)O[C@@H]1O[C@H](CO[C@H]2OC[C@](O)(CO)[C@H]2O)[C@@H](O)[C@H](O)[C@H]1O (stereo partly specified) | 2.29% (inactive) | inactive | inactive | – | – | – |
| CC(=O)O[C@H]1CN2CCC1CC2 | 5% (inactive) | inactive | inactive | – | – | – |
| COC(=O)C1(C)CCC(O)C2(C)c3cc(O)c(C(C)C)cc3C(O)C(OC(C)=O)C12 (stereo unspecified) | -2.68% (inactive) | inactive | inactive | – | – | – |
| C=CC(C)(O)CC/C=C(\C)C(=O)O[C@H]1[C@H](O)[C@@H](CO)O[C@@H](OC(=O)[C@]23CCC(C)(C)CC2C2=CCC4[C@@]5(C)CC[C@H](O[C@@H]6O[C@H](CO[C@@H]7OC[C@H](O)[C@H](O)[C@H]7O[C@@H]7OC[C@@H](O)[C@H](O)[C@H]7O)[C@@H](O)[C@H](O)[C@H]6O)C(C)(C)C5CC[C@@]4(C)[C@]2(C)CC3)[C@@H]1OC1OC(C)C(O[C@@H]2OC[C@@H](O)[C@H](O[C@@H]3OC[C@@H](O)[C@H](O)[C@H]3O)[C@H]2O)C(O)C1O (stereo partly specified) | -6.87% (inactive) | – | – | – | 12% [at 11.2 µM] (inactive) | 3.26% [at 11.2 µM] (inactive) |
| COC(=O)N1CCN(C(=O)Cc2ccc(Cl)c(Cl)c2)[C@@H](CN2CCCC2)C1 | 1.91% (inactive) | inactive | inactive | – | – | – |
| C/C=C(\C)C(=O)OC1CC2C(C)(C)OC(=O)CC(OC(C)=O)C2(C)C2CC(OC(=O)C(C)C)C3(C)C(c4ccoc4)CC4OC43C12C (stereo unspecified) | -19.8% (inactive) | inactive | inactive | – | – | – |
| CN1CCCC1CCOC(c1cc2nccc(C(=O)O)c2[nH]1)c1ccccc1Cl (stereo unspecified) | 4.33% (inactive) | inactive | inactive | – | – | – |
| CC[C@H]1C[C@H]2[C@@H]3CCC4=CC(=O)CC[C@@H]4[C@H]3CC[C@]2(C)[C@H]1O | 5.67% (inactive) | inactive | inactive | – | – | – |
| CC[C@@H](C)[C@@H]1NC(=O)[C@@H]2CCCN2C(=O)[C@@H](CC(O)CCl)OC(=O)CCNC(=O)[C@H](C)N(C)C(=O)[C@H](C(C)C)N(C)C1=O (stereo partly specified) (cyclo([NMeA][βAla][X5]P[aIle][NMeV])) | -10.7% (inactive) | inactive | inactive | – | – | – |
| C[C@]12CC[C@H](O)C[C@@H]1CC[C@@H]1[C@@H]2CC[C@]2(C)[C@@H](C3=CC(=O)OC3)CC[C@]12O | 7.63% (inactive) | inactive | inactive | – | – | – |
| CC1=CC2/C=C(\C)CCC(O)C(O)/C=C/C(=O)OC23C(=O)NC(CC(C)C)C3C1C (stereo unspecified) | 0.763% (inactive) | inactive | inactive | – | – | – |
| C=C[C@H]1[C@H](O[C@@H]2O[C@H](CO)[C@@H](O)[C@H](O)[C@H]2O)OC=C2C(=O)OCC[C@H]21 | 6.11% (inactive) | inactive | inactive | – | – | – |
